Assay results as given in the supplement of paper PMC6555819.

Tests used:
Test in all cases: PBM binding z-score (relative to random genomic background probes); higher = stronger binding; sequences stand for … in GC…GCGATTGACAGCGTAGAATGAAGG
[1] = test system: FXR:RXRa (NR concentration 270 nM, RXRa partner concentration 90 nM)
Summary of the method: (§1)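 Each nuclear receptor dimer, without ligand, was incubated for 1 h on custom Agilent 4×180K protein-binding microarrays. Binding was detected with antibodies against each partner (one per run), and scanned fluorescence was regression-normalized. The binding z-scores are referenced to random human genomic background probes.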

[2] = test system: LXRa:RXRa (NR concentration 270 nM, RXRa partner concentration 90 nM)
Summary of the method: as §1

[3] = test system: LXRa homodimer (NR concentration 270 nM)
Summary of the method: as §1

[4] = test system: LXRb:RXRa (NR concentration 270 nM, RXRa partner concentration 90 nM)
Summary of the method: as §1

[5] = test system: LXRb homodimer (NR concentration 270 nM)
Summary of the method: as §1

[6] = test system: PPARa:RXRa (NR concentration 270 nM, RXRa partner concentration 90 nM)
Summary of the method: as §1

[7] = test system: PPARg:RXRa (NR concentration 180 nM, RXRa partner concentration 90 nM)
Summary of the method: as §1

[8] = test system: PPARg:RXRa 270nM:90nM, anti-RXR (NR concentration 270 nM, RXRa partner concentration 90 nM)
Summary of the method: as §1

[9] = test system: PPARg:RXRa 30nM:10nM, anti-RXR (NR concentration 30 nM, RXRa partner concentration 10 nM)
Summary of the method: as §1

[10] = test system: PPARg:RXRa 90nM:30nM, anti-RXR (NR concentration 90 nM, RXRa partner concentration 30 nM)
Summary of the method: as §1

[11] = test system: PPARg:RXRa DBDmut IVT, anti-RXR (DBD mutation: RXRa K156A/R161A, NR concentration 270 nM, RXRa partner concentration 90 nM)
Summary of the method: as §1

[12] = test system: PPARg:RXRa IVT, anti-PPARg (NR concentration 270 nM, RXRa partner concentration 90 nM)
Summary of the method: as §1

[13] = test system: PPARg DBDmut:RXRa IVT, anti-PPARg (DBD mutation: PPARg1 K132A/R137A, NR concentration 270 nM, RXRa partner concentration 90 nM)
Summary of the method: as §1

[14] = test system: PPARg DBDmut IVT, anti-PPARg (DBD mutation: PPARg1 K132A/R137A, NR concentration 270 nM)
Summary of the method: as §1

[15] = test system: PPARg homodimer (NR concentration 180 nM)
Summary of the method: as §1

[16] = test system: PXR:RXRa (NR concentration 270 nM, RXRa partner concentration 90 nM)
Summary of the method: as §1

[17] = test system: PXR homodimer (NR concentration 270 nM)
Summary of the method: as §1

[18] = test system: RARa:RXR (NR concentration 270 nM, RXRa partner concentration 90 nM)
Summary of the method: as §1

[19] = test system: RARa homodimer (NR concentration 270 nM)
Summary of the method: as §1

[20] = test system: RARb:RXRa (NR concentration 270 nM, RXRa partner concentration 90 nM)
Summary of the method: as §1

Row | Sequence | PBM binding z-score [1] | PBM binding z-score [2] | PBM binding z-score [3] | PBM binding z-score [4] | PBM binding z-score [5] | PBM binding z-score [6] | PBM binding z-score [7] | PBM binding z-score [8] | PBM binding z-score [9] | PBM binding z-score [10] | PBM binding z-score [11] | PBM binding z-score [12] | PBM binding z-score [13] | PBM binding z-score [14] | PBM binding z-score [15] | PBM binding z-score [16] | PBM binding z-score [17] | PBM binding z-score [18] | PBM binding z-score [19] | PBM binding z-score [20]
1 | GATAAAGGGTCAAGGCCAGAGTACGCGTATTGAT | 7.29 | 5.43 | 0.637 | 4.49 | 0.548 | 6.28 | 6.56 | 6.32 | 3.17 | 5.23 | 3.62 | 4.58 | 0.966 | 0.381 | 3.16 | 4.19 | 0.42 | 5.07 | 0.732 | 5.26
2 | CGTCAAAGTTCAACTAGGGTAACGTAAAGCACGC | 7.53 | 6.47 | 4.77 | 4.43 | 2.39 | 5.32 | 5.78 | 5.97 | 2.98 | 5.07 | 1.68 | 3.83 | 0.643 | 0.081 | 3.72 | 5.46 | 6.56 | 4.56 | 1.44 | 5.37
3 | GCGACTGGGGCAAAGCAGGTTACGATAAGGTTGG | 0.296 | -0.117 | -0.718 | 0.363 | -0.982 | 1.47 | 1.32 | 1.43 | -0.188 | 0.405 | 4.13 | 3.73 | -0.523 | -0.59 | 0.215 | 0.285 | -0.433 | 0.352 | -0.129 | 0.879
4 | CCTAGCAGGCCAGGGTCACTCACGCATTTCGCTT | 2.04 | 1.57 | -0.247 | 1.73 | -0.927 | 2.94 | 0.599 | 1.29 | -0.606 | 0.36 | 0.345 | 0.942 | -0.473 | -1.26 | 1.45 | 2.31 | -0.101 | 3.17 | 0.177 | 2.41
5 | CCCACTGGGCCAAAAAGGTCATTGATGCCGATAA | 3.49 | 4.24 | 3.22 | 4.01 | 0.236 | 4.45 | 3.06 | 4.19 | 1.38 | 3.23 | 2.99 | 4.17 | -1.05 | -0.939 | 3.72 | 4.91 | 4.6 | 5.4 | 1.88 | 4.02
6 | TCAGACAGGTGAAGGTAACTCCGGTACGCAGTCG | 0.787 | 2.08 | -0.352 | 0.966 | -0.314 | 1.21 | 0.509 | 2.09 | 3.78 | 2.96 | 2.59 | 1.09 | -0.276 | -0.342 | 0.498 | 0.475 | -0.04 | 0.651 | 0.0905 | 1.1
7 | ACTATTAGTTGAGACGAGGGCTACCGATAGGTTG | -0.0056 | -0.0365 | -0.197 | -0.414 | 0.162 | -0.477 | 0.7 | -0.127 | 0.174 | 0.0258 | 0.458 | 0.0737 | 0.772 | 0.929 | -0.361 | -0.232 | -0.105 | -0.544 | 0.451 | 0.191
8 | CGATCGAGGGCATGAGTTGATAGCAAATGCCGAT | 0.233 | -0.0163 | -0.798 | -0.0334 | -1.04 | 1.22 | 1.17 | 1.29 | -0.0363 | 0.755 | 2.46 | 1.93 | -0.505 | -0.163 | 0.296 | 0.228 | -0.306 | 0.106 | -0.984 | 1.94
9 | GCTACTAGGTCAGGTTGGTCAGCTAACGGGTACG | 1.47 | 0.811 | 0.0315 | 0.809 | 0.129 | 2.66 | 4.12 | 3.52 | 0.868 | 3.19 | 7.04 | 6.37 | 0.412 | 0.27 | 1.12 | 0.422 | -0.0861 | 0.74 | 0.258 | 3.26
10 | GTTTACGGGTCAAAGGTTATAGCATGAATAGAAT | 6.92 | 5.94 | 0.633 | 6 | 0.401 | 6.92 | 11.3 | 9.13 | 9.06 | 10.1 | 4.49 | 6.3 | 1.34 | 0.914 | 2.36 | 6.4 | 0.568 | 8.19 | 0.857 | 4.66
11 | TCATATTGGTAAACAGGTGAAAGTCCGTAAGTTA | 1.17 | 0.929 | 0.49 | 1.15 | 0.247 | 1.66 | 0.821 | 2.67 | 4.04 | 3.3 | 2.2 | 1.5 | 0.411 | 1.32 | 1.25 | 1.03 | 0.511 | 1.35 | 1.38 | 0.73
12 | AGAAAGAGGTTACCAAAGATCAGGGAAACGCTTG | 2.31 | 6.51 | -0.18 | 3.65 | 0.0945 | 3.37 | 2.1 | 2.36 | 0.802 | 1.77 | 1.97 | 1.94 | 0.516 | 0.104 | 0.75 | 1.82 | -0.238 | 2.63 | 0.245 | 2.62
13 | CGTCCAAGGTCAAAGTCAGTGAAAGAGACTCGAA | 7.61 | 5.36 | 0.709 | 4.03 | 1.64 | 5.87 | 5.41 | 5.32 | 1.82 | 4.19 | 3.22 | 3.56 | -0.516 | -0.183 | 2.62 | 3.72 | 0.349 | 4.01 | 1.36 | 5.14
14 | TCTTGTTGATCAGCAGGTTAAGAAAGCTGGCCAA | 0.582 | 0.423 | -0.308 | 0.784 | -0.493 | 0.727 | -0.682 | 1.17 | 2.56 | 1.66 | 1.56 | 0.0637 | -0.302 | -0.327 | -0.0408 | 0.332 | -0.115 | 0.447 | -0.41 | 0.288
